Assay results taken from PubChem BioAssay AID588397 (National Center for Advancing Translational Sciences (NCATS), 2011).
Screen size: about 1,300 compounds; about 1,000 (77%) were called active. Not shown: some 7% with an inconclusive outcome. Calls follow the shape of the dose curve; as a rule, active = well fitted inhibition curve with a large enough effect; inconclusive = small, poorly fitted or top-dose-only effect; inactive = no such curve, though single readings can be large or run the other way. So high a share suggests a set chosen from earlier hits. The list shows a part of the results.

Assay: qHTS of small molecules that selectively kill Giardia lamblia: Hit Validation.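 Also: viability measured as ATP content by luminescence so killing lowers signal; nearly all actives have a fitted effect of over 65% in size.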
Settings: Giardia lamblia trophozoite viability, dose-response; series mostly up to 38.3 µM
Summary of the method: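 ATP-content bioluminescence gauges trophozoite survival. Cells (100/well) receive compound and incubate anaerobically for 48 hrs at 37 deg C; detection reagent follows for 15-30 min at room temperature.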
Potency is read from the fitted curve at half-maximal effect.

| Compound | Potency |
| --- | --- |
| Cc1ccc(-n2c(C)cc(C(=O)COc3cccnc3[N+](=O)[O-])c2C)cc1 | 516 nM (active) |
| O=C(CC12CC3CC(CC(C3)C1)C2)N/N=C/c1ccc([N+](=O)[O-])o1 | 918 nM (active) |
| Cc1c(Cl)cccc1NC(=O)CCCn1cnc([N+](=O)[O-])n1 | 4100 nM (active) |
| Cc1ccc(-c2cc(C(=O)N/N=C/c3ccc([N+](=O)[O-])o3)c3ccccc3n2)o1 | 1030 nM (active) |
| CCN(C(=O)COC(=O)c1cc(S(=O)(=O)N2CCc3ccccc32)ccc1OC)C1CCS(=O)(=O)C1 (stereo not drawn) | inactive |
| O=C(Cc1ccc(Cl)cc1)Nc1ncc([N+](=O)[O-])s1 | 818 nM (active) |
| Cc1ccc(OCC(=O)N/N=C/c2ccc([N+](=O)[O-])o2)cc1 | 729 nM (active) |
| O=C(Nc1ccc(C(=O)O)cc1)/C(=C\C=C\c1ccccc1)NC(=O)c1ccccc1Cl | 6500 nM (active) |
| COc1cc2nc(N3CCN(C)CC3)nc(NC3CC3)c2cc1OC | 365 nM (active) |
| Cc1onc(-c2ccccc2)c1C(=O)N(Cc1ccccc1)C(C)C | inactive |
| Cc1cccc(-n2ncc3c(N4CCCC4)ncnc32)c1 | 5160 nM (active) |
| O=C(Nc1ccccc1O)c1ccc([N+](=O)[O-])cc1 | 9180 nM (active) |
| O=C1NC(=O)/C(=C\c2ccc(Oc3ccc([N+](=O)[O-])cn3)cc2)S1 | 9180 nM (active) |
| Cc1ccc(CSc2nnc(Cn3c(=O)sc4ccccc43)n2C)cc1 | inactive |
| COc1ccc(NC(=O)OCCn2c([N+](=O)[O-])cnc2C)cc1 | 650 nM (active) |
| CCOCCOc1nc2c(c(=O)n(C)c(=O)n2C)n1Cc1ccc(C)cc1 | inactive |
| CCCn1c(C)cc(C(=O)COc2ccc(C)nc2[N+](=O)[O-])c1C | 1030 nM (active) |
| O=C(Nc1ccc(NC(=O)c2ccc([N+](=O)[O-])o2)cc1Cl)c1ccco1 | 1030 nM (active) |
| C/C(=N\NC(=O)COc1ccc(C)cc1Br)c1cc([N+](=O)[O-])cs1 | 1630 nM (active) |
| CCN(C(=O)N(CC)c1ccccc1)c1ccccc1 | inactive |

| Compound | Potency |
| --- | --- |
| Cc1ccc(OCc2ccc([N+](=O)[O-])cc2)c([N+](=O)[O-])n1 | 3260 nM (active) |
| CCN(CC)/[N+]([O-])=N/Oc1ccc([N+](=O)[O-])cc1[N+](=O)[O-] | 4100 nM (active) |
| CN(C)c1nc(=Nc2cccc(Cl)c2)ss1 | 11600 nM (active) |
| CCNc1nc(NCC)nc(N/N=C/c2ccc([N+](=O)[O-])o2)n1 | 2590 nM (active) |
| O=[N+]([O-])c1ccc2c3n([n+]([O-])c2c1)CCN=C3c1ccc(Cl)cc1 | 4100 nM (active) |
| O=[N+]([O-])c1ccc(N2CCN(Cc3ccc([N+](=O)[O-])o3)CC2)cc1 | 516 nM (active) |
| O=C1c2cc([N+](=O)[O-])cc3cc([N+](=O)[O-])cc(c23)C(=O)N1c1ccccn1 | 1830 nM (active) |
| C[C@H](CO)N1C[C@H](C)[C@H](CN(C)C(=O)Nc2ccc(C(F)(F)F)cc2)Oc2c(NC(=O)c3ccncc3)cccc2C1=O | inactive |
| N#CC1C=Cc2c(ccc3ccccc23)N1C(=O)c1ccccc1 (stereo not drawn) | 1630 nM (active) |
| O=C(N/N=C/c1ccc([N+](=O)[O-])o1)c1cn(-c2ccccc2)nc1-c1ccccc1 | 818 nM (active) |
| CC1CCCCC1NC(=O)NC(=O)COC(=O)c1cncc(Br)c1 (stereo not drawn) | inactive |
| CC(C)c1ccc(N=c2c([N+](=O)[O-])nn(-c3ccc4c(c3)OCCO4)n2O)cc1 | 2050 nM (active) |
| COc1ccccc1NS(=O)(=O)c1cccc(C(=O)N/N=C/c2ccc([N+](=O)[O-])o2)c1 | 4100 nM (active) |
| O=C(COC(=O)c1ccc(Br)o1)Nc1ncc([N+](=O)[O-])s1 | 2310 nM (active) |
| Cc1ccc(C2=NCCn3c2c2ccc([N+](=O)[O-])cc2[n+]3[O-])cc1 | 1300 nM (active) |
| CC1(C)[N+]([O-])=C2C(=[N+]([O-])C1(C)C)c1ccccc1/C2=N\O | 1630 nM (active) |
| O=C(Nc1ccc2[nH]ncc2c1)c1ccccc1Cl | 5790 nM (active) |
| CCOn1c(=O)c(-c2cccc([N+](=O)[O-])c2)[n+]([O-])c2ccccc21 | 1030 nM (active) |
| O=[N+]([O-])c1ccc(/C=N/n2c(CO)nc3ccccc32)s1 | 650 nM (active) |
| Cc1cc(C)nc(N/N=C/c2ccc([N+](=O)[O-])o2)n1 | 1300 nM (active) |

| Compound | Potency |
| --- | --- |
| O=C(N/N=C/c1ccc([N+](=O)[O-])o1)c1cn(-c2ccccc2)nc1-c1ccc(F)cc1 | 516 nM (active) |
| CC1CS(=O)(=O)CCN1N=Cc1ccc([N+](=O)[O-])o1 (stereo not drawn) | 365 nM (active) |
| CCc1ccccc1NC(=O)CSc1ccsc1[N+](=O)[O-] | 2310 nM (active) |
| Cc1cc(C)cc(OCC(=O)N/N=C/c2ccc([N+](=O)[O-])o2)c1 | 579 nM (active) |
| Cc1onc(NC(=O)c2ccc([N+](=O)[O-])o2)c1Br | 1630 nM (active) |
| Cc1ccc(/C=N/Nc2ccnc3cc(Cl)ccc23)c(C)c1 | 365 nM (active) |
| CCc1ccccc1NC(=O)CC(NCc1ccccc1)C(=O)O (stereo not drawn) | inactive |
| COc1ccc(-n2nc([N+](=O)[O-])c(=NCCCN3CCCC3=O)n2O)cc1 | 2050 nM (active) |
| COCCn1c(C)cc(/C=C2/SC(=O)N(C(C)C(=O)OC)C2=O)c1C (stereo not drawn) | 5790 nM (active) |
| Cc1ccccc1OCC(=O)N/N=C/c1ccc([N+](=O)[O-])o1 | 516 nM (active) |
| O=C(Nc1nnc(-c2ccco2)o1)c1ccc([N+](=O)[O-])s1 | 3650 nM (active) |
| Cc1ccc(C(C(=O)NCc2ccco2)N(C(=O)CNC(=O)c2cccs2)c2c(C)cccc2C)cc1 (stereo not drawn) | 818 nM (active) |
| O=C(N/N=C/c1ccc([N+](=O)[O-])o1)c1cc(-c2cccc(Br)c2)nc2ccccc12 | 1160 nM (active) |
| COc1ccccc1C1C([N+](=O)[O-])=CC([N+](=O)[O-])=CN1C (stereo not drawn) | 2590 nM (active) |
| COc1ccc(-c2cc3ccccc3oc2=O)cc1NC(=O)c1ccc([N+](=O)[O-])o1 | 729 nM (active) |
| COc1ccccc1NC(=O)c1ccc([N+](=O)[O-])o1 | 1450 nM (active) |
| COc1ccc2c3n([n+]([O-])c2c1)CCN=C3c1cc(Cl)c(N)c(Cl)c1 | 183 nM (active) |
| O=C(Nc1cccc(NC(=O)c2cccs2)c1)c1ccc([N+](=O)[O-])o1 | 729 nM (active) |
